Active and inactive are the calls of the source. Unless noted, the rule behind the calls is not given here.

Experimental findings from PubChem BioAssay are described below.

Test [1] is described as follows: resazurin metabolic signal in HepG2 cells – cell-based, resazurin fluorescence, 24 h, PK04 Diversity Set, profiling panel (AID 1172). Note: test concentration not given here. The note with it: HepG2 viability, higher = more signal. A general note: Resazurin is reduced to fluorescent resorufin, in cell work by metabolically active cells.
Test [2] is described as follows: budding yeast growth changes without added modifier – OD600, strain BY4716, 24 h, basal condition, primary screen (AID 1173). The note with it: S. cerevisiae BY4716 growth, OD600, 24 h; higher = more signal, called active from +8 up or from −8 down.
A short description of test [3]: viability profiling in MM1S myeloma cells – cell-based, resazurin fluorescence, basal, 24 h, PK04 Diversity Set, profiling panel (AID 1174).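 Note: MM1S multiple myeloma cell line; test concentration not given here.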 The note with it: higher = more signal, called active from +8 up or from −8 down.
The target in test [4] is Dihydroorotate dehydrogenase (quinone), mitochondrial (Plasmodium falciparum (isolate 3D7)) (UniProt Q08210). The test can be described thus: inhibition of P. falciparum DHODH – biochemical, C-terminal His tag, absorbance 600 nm, primary screen (AID 1175).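 Note: recombinant parasite enzyme with a five histidine tag at its C terminus; test concentration not given here.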 The note with it: PfDHODH enzyme, DCIP absorbance 600 nm; higher = more signal, called active from +8 up or from −8 down.

A short description of test [5]: inhibition of PAO1 biofilm formation – strain PAO1, LB-PBS medium, absorbance 600 nm, primary screen (AID 1176). Note: test concentration not given here. The note with it: P. aeruginosa PAO1 growth/biofilm, A600, 12 h; higher = more signal.
A short description of test [6]: growth modulation of vineyard yeast isolate – strain RM11-1a, OD600, basal, 24 h, primary screen (AID 1177).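 Note: cultures grown under basal conditions with no added stressor; test concentration not given here.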 The note with it: S. cerevisiae RM11-1a growth, OD600, 24 h; higher = more signal, called active from +8 up or from −8 down.
A short description of test [7]: growth of efflux-deficient E. coli DRC39 – strain DRC39, OD650, 24 h, E. coli filamentation inducers, primary screen (AID 1178).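 Note: growth measured as culture turbidity by optical density at 650 nm; test concentration not given here.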 The note with it: E. coli DRC39 acrAB, higher = more signal, called active from +8 up or from −8 down.
A short description of test [8]: growth of efflux-deficient E. coli DRC39 – strain DRC39, OD650, 48 h, E. coli filamentation inducers, primary screen (AID 1179).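 Note: screen aims at cell division blockers that make cells filament.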 The note with it: E. coli DRC39 delta-acrAB growth, higher = more signal, called active from +8 up or from −8 down.
Test [9] is described as follows: viability profiling in RPMI8226 myeloma cells – cell-based, resazurin fluorescence, basal, 24 h, PK04 Diversity Set, profiling panel (AID 1180).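 Note: RPMI8826 multiple myeloma cell line at 5000 cells per well; test concentration not given here.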 The note with it: higher = more signal.
Test [10] deals with E3 ubiquitin-protein ligase XIAP (Homo sapiens) (UniProt P98170). In words: small molecules binding XIAP protein – biophysical, small-molecule microarray, fluorescence 635 nm, primary screen (AID 1181).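 Note: score merges 667 nm emission and signal to noise over triplicate slides.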 The note with it: higher = more signal.
E3 ubiquitin-protein ligase XIAP (Homo sapiens), sequence (P98170 whole entry, looked up): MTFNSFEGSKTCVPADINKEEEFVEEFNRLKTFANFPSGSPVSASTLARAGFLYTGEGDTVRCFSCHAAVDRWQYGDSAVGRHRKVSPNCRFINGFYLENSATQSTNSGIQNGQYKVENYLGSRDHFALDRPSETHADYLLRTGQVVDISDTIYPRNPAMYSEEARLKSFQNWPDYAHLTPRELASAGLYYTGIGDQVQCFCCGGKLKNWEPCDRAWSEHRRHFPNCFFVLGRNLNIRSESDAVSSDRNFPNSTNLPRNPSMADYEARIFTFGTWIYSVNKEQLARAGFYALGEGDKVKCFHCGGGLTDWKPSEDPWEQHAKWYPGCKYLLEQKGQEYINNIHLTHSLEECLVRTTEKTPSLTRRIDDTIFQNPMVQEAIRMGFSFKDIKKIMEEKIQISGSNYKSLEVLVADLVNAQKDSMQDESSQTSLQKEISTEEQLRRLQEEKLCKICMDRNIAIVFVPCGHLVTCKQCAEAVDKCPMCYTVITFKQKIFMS

Dihydroorotate dehydrogenase (quinone), mitochondrial (Plasmodium falciparum (isolate 3D7)), sequence (Q08210 whole entry, looked up): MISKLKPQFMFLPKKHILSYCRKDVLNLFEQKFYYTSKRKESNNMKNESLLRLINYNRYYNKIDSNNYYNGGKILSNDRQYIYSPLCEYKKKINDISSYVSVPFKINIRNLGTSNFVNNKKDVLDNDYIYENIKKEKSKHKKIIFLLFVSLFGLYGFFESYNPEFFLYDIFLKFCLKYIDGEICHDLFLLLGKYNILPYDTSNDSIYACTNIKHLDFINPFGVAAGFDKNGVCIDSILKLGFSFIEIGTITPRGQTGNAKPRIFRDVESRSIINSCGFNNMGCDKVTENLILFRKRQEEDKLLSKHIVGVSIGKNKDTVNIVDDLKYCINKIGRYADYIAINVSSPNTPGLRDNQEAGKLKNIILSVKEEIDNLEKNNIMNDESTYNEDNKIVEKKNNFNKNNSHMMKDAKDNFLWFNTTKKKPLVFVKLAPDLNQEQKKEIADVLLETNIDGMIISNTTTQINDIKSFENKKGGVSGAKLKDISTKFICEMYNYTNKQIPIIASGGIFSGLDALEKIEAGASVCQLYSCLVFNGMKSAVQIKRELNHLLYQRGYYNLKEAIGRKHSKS

As to `COC(=O)[C@H]1[C@@H]2COc3ccccc3[C@H]2N[C@H]1C(=O)OC`, the z-score in test [1] is 0.0968; in test [2], -1.81 (inactive); in test [3] it was -0.586 (inactive); in test [5], -0.508 (inactive); in [6], -0.398 (inactive); in [7], 0.226 (inactive). The z-score in [8] was 0.398 (inactive); in test [9] it was -0.139. The figures for the composite z-score in [4] and in test [10] were -16.2 (active) and 0.0432, respectively.

As to `CC(=O)NCCCC[C@@H]1NC(=O)[C@@H]2C[C@H](C(=O)NCc3ccc(F)cc3)[C@H](c3cccc(OCCO)c3)N2C1=O`, the z-score in [1] is -0.352; in test [2], 0.473 (inactive); in test [3] it was 0.0366 (inactive); in test [5], 0.298 (inactive); in test [6] it was 0.625 (inactive); in test [7], -0.34 (inactive). In addition, the z-score is -0.17 (inactive) in test [8] and 0.168 in test [9]. Besides, the composite z-score in test [4] was -0.79 (inactive); in [10] it was -0.335.

Consider `COC(=O)C(CC#Cc1ccc2c(c1)[C@]1(C(=O)N2)[C@H](C(=O)N2CCCCCCC2)[C@H]2C(=O)O[C@H](c3ccccc3)[C@H](c3ccccc3)N2[C@@H]1c1ccc(O)cc1)C(=O)OC`, for which the z-score was 0.436 in test [1]; -0.636 (inactive) in [2]; 0.636 (inactive) in test [3]; 0.473 (inactive) in [5]; -0.016 (inactive) in [6]; -0.177 (inactive) in test [7]. Further, the z-score is -0.312 (inactive) in test [8] and 0.402 in test [9]. In addition, the composite z-score is -0.665 (inactive) in test [4] and 0.0512 in test [10].

Take `O=C(NCc1ccccc1)c1ccc(Br)cc1[N+](=O)[O-]`: the z-score is 0.0759 in [1]; -2.42 (inactive) in [2]; 0.0636 (inactive) in [3]; -0.131 (inactive) in test [5]; -0.465 (inactive) in [6]; 0.986 (inactive) in test [7]. Moreover, the results for the z-score in test [8] and in test [9] were -0.411 (inactive) and -0.447, respectively. Also, the composite z-score in [4] was -1.37 (inactive); in test [10] it was -0.127.

With `COc1ccc(NN2C(C(O)c3cc(OC)c(OC)c(OC)c3)C=CC3C(=O)N(C4CCCCC4)C(=O)C32)cc1` (stereo not given), the z-score in [1] was -0.665; in test [2], -0.376 (inactive); in test [3], -0.946 (inactive); in [5] it was 0.89 (inactive); in test [6], 0.389 (inactive); in test [7], -1.02 (inactive). The z-score in test [8] was 0.187 (inactive); in [9] it was -1.48. For the same compound, the composite z-score in test [4] was -0.41 (inactive); in test [10], 0.147.

Consider `O=C1O[C@@H](c2ccccc2)[C@@H](c2ccccc2)N2[C@@H](c3ccc(OCCO)cc3)[C@]3(C(=O)Nc4ccc(C#CCCO)cc43)[C@@H](C(=O)N3CCN(c4ncccn4)CC3)[C@H]12`, for which the z-score in test [1] is 1.26; in [2], 1.35 (inactive); in test [3], 0.833 (inactive); in test [5], 1.55 (inactive); in [6] it was 2.04 (inactive); in test [7], 1.05 (inactive). Moreover, the z-score in test [8] is 0.17 (inactive); in [9], 2.17. Moreover, the composite z-score is -1.58 (inactive) in test [4] and 0.19 in [10].

For the compound `NC(=O)NCC#Cc1ccc2c(c1)[C@]1(C(=O)N2)[C@H](c2ccccc2OCCO)N2[C@H](c3ccccc3)[C@H](c3ccccc3)OC(=O)[C@H]2[C@@H]1C(=O)N1CCN(c2ncccn2)CC1`, the z-score in test [1] is -0.381; in [2], 0.887 (inactive); in test [3] it was -0.17 (inactive); in [5] it was 2.31 (inactive); in [6] it was 2.03 (inactive); in [7], 1.27 (inactive). The z-score was 0.158 (inactive) in test [8] and 1.19 in [9]. For the same compound, the results for the composite z-score in test [4] and in test [10] were -0.343 (inactive) and -0.178, respectively.

On to `O=C(CS)NCCCCCCNC(=O)[C@@H]1C[C@@H]2C(=O)N[C@@H](Cc3ccccc3)C(=O)N2[C@@H]1c1ccc(O)cc1`, for which the z-score in test [1] is -0.306; in test [2], 0.636 (inactive); in [3], 0.0515 (inactive); in test [5], -0.239 (inactive); in [6], 0.809 (inactive); in [7], -0.288 (inactive). For the same compound, the results for the z-score in test [8] and in test [9] were -0.889 (inactive) and -0.518, respectively. For the same compound, the composite z-score in [4] is 0.224 (inactive); in test [10] it was 0.0518.

As for `C#C[C@H](O[Si](C#Cc1ccccc1)(C(C)C)C(C)C)c1ccccc1`, the z-score in [1] was -0.271; in test [2], -17.7 (active); in test [3], -0.633 (inactive); in test [5] it was 0.738 (inactive); in test [6], -11.8 (active); in [7] it was -0.329 (inactive). The values for the z-score in test [8] and in [9] were 0.127 (inactive) and -0.533, respectively. For the same compound, the composite z-score in test [4] was -0.203 (inactive); in test [10], 0.0049.

In the case of `O=C/C=C/c1ccc(/C=C/c2ccccc2)cc1`, the z-score in [1] is 0.555; in test [2], -16.4 (active); in test [3], 0.408 (inactive); in test [5], 0.668 (inactive); in test [6] it was -1.01 (inactive); in test [7], 2.11 (inactive). Moreover, the z-score in [8] was 1.56 (inactive); in [9], -3.21. For the same compound, the composite z-score was -1.43 (inactive) in [4] and -0.242 in test [10].

On to `CC(C)C[C@@H]1NC(=O)[C@H](CC(C)C)NC(=O)[C@@]23C(=O)N[C@@H](Cc4ccccc4)C2[C@H](C)[C@@]2(C)O[C@H]2C3/C=C/CC/C=C/CNC1=O` (stereo not given in full), for which the z-score was -0.0096 in test [1]; -0.737 (inactive) in test [2]; 0.229 (inactive) in test [3]; 0.179 (inactive) in [5]; 0.569 (inactive) in test [6]; 0.794 (inactive) in test [7]. Moreover, the z-score in [8] was -0.103 (inactive); in test [9] it was 0.0441. For the same compound, the composite z-score in test [4] is -0.744 (inactive); in test [10], -0.02.

For the compound `[N-]=[N+]=NCc1ccccc1C[C@@]1(C(=O)O)N=C(c2ccc(OCCCO)cc2)O[C@@H]1c1ccccc1N=[N+]=[N-]`, the z-score in [1] is 0.0549; in [2], -1 (inactive); in test [3], -1.47 (inactive); in [5] it was 0.755 (inactive); in test [6] it was -0.268 (inactive); in test [7], 0.604 (inactive). The z-score in [8] is 0.331 (inactive); in test [9], -0.876. Further, the composite z-score in [4] is 0.313 (inactive); in test [10], 0.0524.

Consider `CC[C@@H]1C=C(C(=O)O)[C@H](c2ccccc2)N1S(=O)(=O)c1ccc([N+](=O)[O-])cc1`, for which the z-score is 0.244 in test [1]; 0.736 (inactive) in test [2]; -0.253 (inactive) in test [3]; -0.461 (inactive) in test [5]; -0.1 (inactive) in [6]; -2.44 (inactive) in test [7]. Further, the z-score in [8] was -1.84 (inactive); in [9], 0.0416. Further, the composite z-score in [4] is 0.264 (inactive); in test [10] it was 0.101.
